# DT40 TDP1 CPT – growth inhibition of DT40 Tdp1-/-;hTDP1 cells with camptothecin (screen for TDP1 inhibitors); chicken DT40 Tdp1-/-;hTDP1 cells + 20 nM CPT, ATP luminescence, 48 h; Potency, µM (doses to about 46.2 µM), actives largely listed as inhibitors; actives 12% (n = 420,000); further: nearly all actives have a fitted effect of over 55% in size
#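 Chicken DT40 Tdp1-/- cells complemented with human TDP1, 400 cells/well, exposed to compounds plus 20 nM camptothecin for at least 48 h at 37 C; viability read as ATP content by CellTiter-Glo luminescence.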
# Chronic BCR inh – blocks chronic active B-cell receptor signaling. actives 0.05% (n = 340,000). ABC-DLBCL IkBa-CBG/CBR reporter, luminescence ratio, 4 h. Potency, µM (titrated, usually from 46.1 µM), usual class: inhibitors. AID 493014; active means well fitted inhibition curve with a large enough effect in the signal ratio, with a control signal flat, not every such curve was filed as active; inconclusive means small, poorly fitted or top-dose-only effect, or effect the other way, or a change in a side signal; the % refers to the signal ratio
#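 Cell line TMD8 (human ABC DLBCL), stably expressing tet-inducible CBG68-IkBa fusion and CBR; IMDM/0.5% FBS; cpd up to 46 uM; dox induction, 4 h, 37C/5% CO2; dual luminescence; green/red ratio; MG132 control.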
# IL1B secr inh – inflammasome signaling inhibition, IL-1 beta readout; actives 4.7% (n = 360,000); activity change, % at 57.5 µM; AID 743279; THP-1 LPS/ATP IL-1B secretion, AlphaLISA, 16 h; hits give low values; in the data active means activity change below about -50%; inconclusive means mostly about -30% to -49%
#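 THP-1 cells pretreated 1 hr with compounds (up to 57.5 uM final), then stimulated with LPS (250 ng/mL final) plus ATP (1.25 mM final); secreted IL-1B measured by AlphaLISA after 16 hr, decreased signal indicating inhibition.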
# SW480 rereplic – inducers of DNA re-replication in SW480 colon cancer cells; Potency, µM (doses to about 46.1 µM), actives largely listed as activators; SW480 DNA re-replication, Hoechst DNA content imaging, 48 h; actives 1.8% (n = 340,000); further: nearly all actives have a fitted effect of over 55% in size
#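 Quantitative HTS format with DMSO vehicle controls; 48 hr drug incubation at 37 C, then 40 min Hoechst staining and scanning imager measurement at 405 nm excitation.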
# MCF10A rerep – DNA re-replication induction in MCF 10a cells; Potency, µM (highest dose often 46.1 µM), most hits filed as activators; MCF 10A DNA re-replication, Hoechst nuclear intensity, 48 h; actives 2.9% (n = 350,000); further: nearly all actives have a fitted effect of over 50% in size
# TDP1 cell noCPT – qHTS for Inhibitors of human tyrosyl-DNA phosphodiesterase 1 (TDP1): qHTS in cells in absence of CPT | AID 686978, 2013 | Potency, µM (top dose mostly 46.2 µM), hits mostly inhibitors | actives 15% (n = 420,000) | DT40 Tdp1-/- hTDP1 cells, no CPT, ATP luminescence, 48 h; further: nearly all actives have a fitted effect of over 55% in size
#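 DT40 Tdp1-/-;hTDP1 cells, no CPT (DMSO vehicle only), 400 cells/well; compounds pin-transferred; ≥48 hr, 37 °C; CellTiter-Glo 30 min RT dark, luminescence read.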
# A number is an active result; 0 = inactive; ? = inconclusive; - = not tested or not shown; [ ] = remark or other dose. The list is not random: actives were taken first. Their share in the collection is about 19%. Unless noted, the call rests on the fitted dose curve; in most records, active means well fitted curve in the direction sought with a large enough effect; inconclusive means small, poorly fitted or top-dose-only effect, or another doubt; inactive means no such curve, though single readings can be large; an effect the other way counts as inactive or inconclusive.
SMILES,DT40 TDP1 CPT,Chronic BCR inh,IL1B secr inh,SW480 rereplic,MCF10A rerep,TDP1 cell noCPT
O=c1cc(-c2ccccc2)nc(SCc2ccc(F)cc2)[nH]1,0,0,0,0,0,0
CN=C1SC(CC(=O)Nc2ccccc2F)C(=O)N1/N=C/c1ccc(O)c(OC)c1 (configuration not stated),23µM,?,0,0,?,13µM
COc1ccc([C@H]2CC(=O)C=C(c3c(OC)cccc3OC)C2)cc1,2.9µM,0,0,18µM,1.2µM,2.1µM
COc1cc(C2Sc3ccccc3NC3=C2C(=O)OC3)cc(OC)c1OC (configuration not stated),16µM,0,0,?,?,?
COc1ccc(C(=O)NCC(c2ccco2)S(=O)(=O)c2cccs2)cc1 (configuration not stated),?,0,-,-,-,?
COc1ccc2cc3cc(C(=O)N4CCCCC4C)oc3nc2c1 (configuration not stated),16µM,0,?,0,0,?
COc1ccc(-c2nn(-c3ccccc3)cc2C(=O)n2nnc3ccccc32)cc1,21µM,0,0,0,0,0
COc1ccc(N)cc1-n1c(C)ccc1C,7.3µM,?,?,0.52µM,0,0
O=C(NNC(=O)C1CC(c2cccs2)=NO1)NC1CCCCC1 (configuration not stated),0,0,0,0,0,0
OC(c1cccc(Cl)c1)c1nc(/C=C/c2ccc(C(F)(F)F)cc2)cs1 (configuration not stated),23µM,-,0,-,-,?
CC(C)(C)C(=O)Nc1cc2nn(-c3ccccc3)nc2cc1Cl,?,?,0,7.31µM,?,0
COc1ccc([N+](=O)[O-])cc1NC(=O)c1cncc(Br)c1,0,0,0,0,0,0
CCOC(=O)Cc1csc(NC(=O)CC)n1,0,?,0,0,0,0
CCOC(=O)c1ccc(-n2ccnc2)c(NC(=O)c2ccc(C(C)(C)C)cc2)c1,0,0,0,13µM,?,0
Cc1ccn2c(=O)nc(SCC(=O)c3ccc(Cl)cc3)nc2c1,?,0,0,0,0,?
CCOCCCn1c(SCC(=O)OCC)nc2c(sc3ccccc32)c1=O,?,0,-,-,-,?
O=C(Nc1ccc2nc(-c3ccco3)[nH]c2c1)c1ccco1,?,?,0,0,0,?
COC1CC(NC(C)=O)C(OC(=O)c2ccccc2)C(CBr)O1 (configuration not stated),0,-,0,-,-,0
CN(C)c1ccc(-n2cccc2/C=C/[N+](=O)[O-])cc1,16µM,?,-101,0,?,4.1µM
CCC(C)(C)C1CCc2c(sc(NC(=O)c3ccccc3C(=O)O)c2C#N)C1 (configuration not stated),0,?,0,0,18µM,?
Cn1c(-c2ccc(Br)o2)nc2ccccc21,11µM,?,0,0,0,10µM
CCC(=O)Nc1ccccc1Sc1ncnc2scc(-c3ccccc3)c12,0,0,0,0,0,0
Cc1ccc(S(=O)(=O)N(CC(=O)Nc2c(C)cccc2C)c2cccc(Cl)c2)cc1,?,-,-,-,-,15µM
O=S1(=O)[C@H]2C[C@@H]3C=C[C@]2(CN1Cc1ccc(C(F)(F)F)cc1)O3,0,0,0,0,?,0
O=C(CCNC(=O)c1ccco1)NC(Cc1c[nH]c2ccccc12)C(=O)O (configuration not stated),0,0,0,0,0,0
SMILES,DT40 TDP1 CPT,Chronic BCR inh,IL1B secr inh,SW480 rereplic,MCF10A rerep,TDP1 cell noCPT
O=c1[nH]nc(CNc2cccc(C(F)(F)F)c2)c2ccccc12,26µM,?,0,0,0,15µM
Cc1cnc(C)c(-c2cc(F)cc3c2OC(CNC(=O)Cc2ccccc2C)C3)n1 (configuration not stated),0[9.04 µM],-,-,-,-,?
CCOc1ccc(C(=O)Nc2ccccc2C#N)cc1[N+](=O)[O-],16.4µM,0,0,0,0,?
CNCCCC1Sc2ccccc2Oc2ccccc21 (configuration not stated),?,?,-73,?,0,15µM
COc1cc(/C=C2\SC(=Nc3ccccc3OC)NC2=O)ccc1O,?,?,-60.1,20.6µM,8.2µM,?
CN(CC(=O)NCc1ccco1)CC(=O)Nc1cc(S(C)(=O)=O)ccc1Cl,0,0,0,0,0,0
CCC(C)c1ccccc1N1CC(C(=O)NCCCn2nc(C)cc2C)CC1=O (configuration not stated),0,0,0,0,0,0
CN1CCN(c2ccc(-c3cc(NC=O)c4ncc(-c5ccc(F)c(Cl)c5)n4c3)cc2)CC1,12µM,-,0,-,-,16µM
COc1ccccc1-c1nnc(C2CCN(S(=O)(=O)c3cccc([N+](=O)[O-])c3)CC2)o1,?,0,0,0,0,21µM
O=C(NCC(NS(=O)(=O)OCC(Cl)(Cl)Cl)c1ccccc1)C(F)(F)F (configuration not stated),?,0,0,0,0,?
CC(=O)NC(CCc1ccc(Cl)c(Cl)c1)c1cccc(O)c(=O)c1 (configuration not stated),23µM,-,0,-,-,7.3µM
Cc1csc(NC(=O)c2ccc(Cn3nc(C)c(Br)c3C)o2)n1,?,?,-73,0,?,21µM
COc1ccc(CCN2CC(C(=O)N3CCN(C(C)=O)CC3)CCC2=O)cc1 (configuration not stated),0,0,0,0,0,0
CCc1nc2ccc(C(=O)NCCc3c[nH]c4ccccc34)cn2c1N(C)Cc1ccc(N(C)C)cc1,?,-,0,-,-,?
CCNC(=S)N/N=C/c1cc(C)n(-c2ccc(Cl)cc2)c1C,18.4µM,0,?,0,?,20.6µM
Cc1ccc(C)c(N2CCN(CCCNC(=O)Cn3cccc3C(=O)c3ccccc3)CC2)c1,5.17µM,0,0,?,0,5.17µM
COc1ccc(-c2ccc3c(c2)S(=O)(=O)c2cccc(C(=O)NC[C@@H]4CCCO4)c2C3=O)cc1OC,?,0,0,0,0,?
COc1cccc(/C=N/NC(=O)c2cc(-c3cccn3C)n[nH]2)c1O,5.8µM,0,0,?,0,6.5µM
N=c1c(C(=O)NCC2CCCO2)cc2c(=O)n3ccccc3nc2n1C1CCCCC1 (configuration not stated),0,0,0,?,15µM,0
O=C(Cc1ccc(Br)cc1)OCC(=O)c1ccc[nH]1,0,0,0,0,0,0

# Source: PubChem
